Most compounds without a hit are left out; they make up all but 1.8% or so of the library.
BaF3 tox = parental Ba/F3 viability inhibition as JAK2V617F counter-screen; inhibition, % at 5.6 µM; AID 1486; CellTiter-Glo ATP luminescence; 220,000 tested, 1.1% active;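 active means inhibition above a per-campaign cutoff, the mean inhibition of all tested compounds plus 3 SD, cut at about 27% in these data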;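 further: 0% = DMSO wells and 100% = JAK Inhibitor I control wells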
IEC-6 cytotox = IEC-6 cytotoxicity, counter-screen for KLF5 inhibitors | 290,000 tested, 0.78% active | luminescence viability | AID 1825 | inhibition, % at 5 µM;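 further: 0% = plate median of test compound wells and 100% = cytotoxic reference compound wells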
KLF5 inh = inhibitors of KLF5 expression; 290,000 tested, 0.23% active; AID 1700; DLD-1 KLF5 promoter-luciferase reporter, luminescence; inhibition, % at 5 µM;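 active means inhibition above a per-plate limit of that plate's mean compound inhibition plus 3 SD, cut at about 60% in these data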;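 further: 0% = DMSO wells and 100% = LY294002 at 200 µM; higher means less KLF5 promoter-driven luciferase light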
Ba/F3 V617F tox = reduce viability of Ba/F3 cells dependent on JAK2V617F; AID 1446; inhibition, % at 5.6 µM; 220,000 tested, 1.1% active; Ba/F3 EpoR-JAK2V617F viability, ATP luminescence;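 active means inhibition above the campaign mean plus 3 SD over all tested compounds, cut at about 24% in these data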;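 further: cytokine-independent growth of Ba/F3 cells driven by EpoR plus mutant JAK2; 0% = DMSO-treated cells and 100% = JAK inhibitor I control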
APP transl inh = APP translation inhibition; SH-SY5Y APP 5'UTR-luciferase reporter, luminescence; inhibition, % at 2 µM; 190,000 tested, 0.82% active;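 active means inhibition above a set limit, derived from the sample mean plus 3 SD, cut at about 45% in these data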
IEC-6 tox confirm = IEC-6 cytotoxicity, confirmation assay. 1,900 tested, 63% active. inhibition, % at 5 µM. IEC-6 rat intestinal epithelial viability, luminescence. shares compounds with IEC-6 cytotox;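 further: 0% = vehicle and 100% = reference cytotoxic drug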
The depositor's hits bear a star; . = not tested or not shown. Unless noted, no stated cut-off is given here; in the data, active means inhibition above about 22%; inactive means the rest.

SMILES | BaF3 tox | IEC-6 cytotox | KLF5 inh | Ba/F3 V617F tox | APP transl inh | IEC-6 tox confirm
COc1ccc(-n2cc(-c3ccc(C)cc3)[n+]3c2SCC3)cc1 | 71* | 27* | 0 | 94* | -2 | 21
C/C(=N\NC(=O)c1nnn(-c2nonc2N)c1CN1CCc2ccccc21)c1ccccc1O | . | 54* | 46 | . | . | 56*
NS(=O)(=O)c1ccc(NC(=O)COC(=O)COc2ccc3ccccc3c2)cc1 | 9 | 2 | -9 | 4 | 31 | .
CS(=O)(=O)NCc1ccc(C(=O)NC2CCCCC2)cc1 | 5 | 37* | -6 | 4 | -3 | 11
O=S(=O)(Nc1ccon1)c1ccc(Br)cc1 | . | 4 | -6 | . | . | .
O=C(N/N=C/c1ccco1)c1cc(=O)[nH]c2ccccc12 | 10 | -12 | -18 | 2 | -7 | .
Cc1cccc(CS(=O)(=O)Cc2ccc(C(=O)NC3CCCCCC3)o2)c1 | . | 8 | -21 | . | . | .
COc1ccc(C(=O)Nc2cccc3c2CCCC3)cc1 | . | 24* | -9 | . | . | 22
O=C(Nc1nc(NC(=O)c2ccco2)n(-c2ccccc2)n1)c1ccccc1 | 51* | 26* | 48 | 36* | 46* | 41*
CCOc1c(Br)cc(CNc2ccc3c(c2)OCCO3)cc1OC | 77* | 76* | 55 | 80* | 94* | 54*
COc1ccc(C)cc1NS(=O)(=O)c1ccc(-c2cnc(C3CC3)o2)cc1 | . | 90* | 61 | . | . | 62*
CN(Cc1ccccc1)C1=CC(=[N+]2CCCC2)CC(C)(C)C1 | 73* | 31* | -4 | 94* | . | 28*
COc1ccc(C2=Nn3c(nnc3-c3ccncc3)SC2)cc1 | -1 | 3 | -14 | -6 | 3 | .
Cc1ccc(Sc2ccc(NC(=O)CCl)cc2)cc1C | 12 | 18 | -13 | 9 | 24 | .
Cc1ccc(NC(=S)N2CCCC(O)C2)cc1 (stereo unspecified) | 4 | 3 | -18 | 2 | -1 | .
O=C(Nc1ccccc1)c1ccc(Nc2c([N+](=O)[O-])cc([N+](=O)[O-])c3ccccc23)cc1 | 3 | -4 | -20 | -3 | -17 | .
Nc1ccc2nn(-c3ccccc3)nc2c1 | 1 | -2 | -11 | -4 | -93 | .
COc1ccc(-[n+]2c(C)cc(/C=C3\Sc4ccccc4N3C)cc2C)cc1 | 97* | 32* | 16 | 101* | 83* | 65*
Cc1noc(C)c1COc1cccc(C(=O)OCC(=O)N2CC(=O)Nc3ccccc32)c1 | 3 | 79* | 17 | 4 | 93* | 43*
COc1cccc(C(=O)COc2ccc3c(C)cc(=O)oc3c2)c1 | . | 28* | -34 | . | . | 18
Cc1cc(N/N=C/c2ccc(F)cc2)nc(-n2nc(C)cc2C)n1 | 1 | 8 | -2 | 3 | . | .
CC(C)C(=O)N1CCN(c2ccccc2NC(=O)c2ccc([N+](=O)[O-])o2)CC1 | . | 26* | -8 | . | . | 23*
Cc1c(Cl)cccc1NC(=O)CCC(=O)NNC(=O)c1ccccc1 | 1 | -2 | 1 | -3 | 2 | .
COc1ccccc1C1=Nn2c(COc3ccccc3)nnc2SC1 | 5 | 4 | -4 | 0 | 17 | .
CC1CCCC(C)N1CC(C)(C)NS(=O)(=O)c1ccc(Cl)cc1 (stereo unspecified) | 4 | -3 | -47 | 0 | 4 | .
SMILES | BaF3 tox | IEC-6 cytotox | KLF5 inh | Ba/F3 V617F tox | APP transl inh | IEC-6 tox confirm
COc1ccccc1N1CCN(c2ccnc3cc(Cl)ccc23)CC1 | . | 65* | 42 | . | . | 53*
CCC(Oc1ccccc1)C(=O)Nc1cc(C)on1 (stereo unspecified) | -3 | 1 | 1 | -1 | 5 | .
COc1ccc(Cl)cc1N(CC(=O)N(C)C)S(=O)(=O)c1ccc(C)c([N+](=O)[O-])c1 | 4 | 4 | -18 | -1 | -23 | .
N/C(Cc1ccc(Cl)cc1)=N\OC(=O)C1CCCCC1 | 4 | -5 | -17 | -4 | -10 | .
CC(=O)Nc1nc(NC(=O)/C=C/c2ccccc2)n(-c2ccccc2)n1 | 10 | 24* | 27 | 5 | 11 | 17
Cc1ccc(NC(=O)C2CCN(S(=O)(=O)c3ccc4c(c3)NC(=O)C(C)S4)CC2)cc1Cl (stereo unspecified) | . | 22* | -4 | . | . | 4
COc1cc2ncnc(NCc3ccccc3)c2cc1OC | 5 | 26* | 6 | 1 | -2 | 30*
CCOC(=O)C1=C(C)C(c2ccccc2OC)NC(=S)N1 (stereo unspecified) | 8 | -5 | -29 | 3 | 5 | .
CC(C)NC(=O)Cn1cc(S(=O)(=O)N2CCCC2)c(S(=O)(=O)N2CCCC2)c1 | . | -7 | -2 | . | . | .
COc1ccc(/C=N\NC(=O)c2sccc2C)cc1Cn1nc(C)cc1C | . | 46* | -17 | . | . | 25*
COc1ccc(N(CC(=O)Nc2ccccc2OC)S(=O)(=O)c2ccc(NC(C)=O)cc2)cc1 | . | 38* | 35 | . | . | 32*

Bioassay records (PubChem)
